In PubChem BioAssay AID1476 (National Center for Advancing Translational Sciences (NCATS), 2009) one finds max response, negative = inhibition and Potency data, which are given here for 58 compounds.

In all, about 200,000 compounds went through this assay and about 4,500 (2.2%) were called active. Not shown: some 12% with an inconclusive outcome. This excerpt belongs to a sample that is enriched for actives. Unmarked numbers belong to inactive results. The call rests on the fitted dose curve; in most records, active means well fitted inhibition curve with a large enough effect; inconclusive means small, poorly fitted or top-dose-only effect, or effect the other way; inactive means flat fitted curve, though single readings scatter.
Potency means the concentration at half of the fitted maximal effect.

Chain of Cruzipain (Trypanosoma cruzi) (P25779 123-467 limits assumed): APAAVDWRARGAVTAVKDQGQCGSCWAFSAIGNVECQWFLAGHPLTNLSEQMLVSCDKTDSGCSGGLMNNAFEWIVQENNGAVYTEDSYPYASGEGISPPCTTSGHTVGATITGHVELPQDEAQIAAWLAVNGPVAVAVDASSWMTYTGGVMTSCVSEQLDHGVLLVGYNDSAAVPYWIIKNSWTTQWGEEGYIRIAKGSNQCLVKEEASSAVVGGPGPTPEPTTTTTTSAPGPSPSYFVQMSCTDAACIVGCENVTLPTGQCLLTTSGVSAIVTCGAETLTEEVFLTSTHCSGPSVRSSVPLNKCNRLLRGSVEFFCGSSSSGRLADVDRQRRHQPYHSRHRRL

In the assay the target is Cruzipain (Trypanosoma cruzi) (UniProt P25779). The assay is described as follows: qHTS Assay for Promiscuous and Specific Inhibitors of Cruzain (without detergent). Further: nearly all actives have a fitted effect of over 40% in size.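 On max response, negative = inhibition: plate controls were enzyme without inhibitor for no effect and buffer without enzyme for full effect.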 As to conditions: purified cruzain, Z-FR-AMC fluorescence, no detergent. The procedure, abridged:
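Purified cruzain at 1.5 nM, pre-incubated 15 min with compound at room temperature in 100 mM sodium acetate pH 5.5, 5 mM DTT, 0.00005% Triton X-100. Reaction started with 2 uM Z-FR-AMC; AMC fluorescence increase over 60 s gives rate.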
Take `C=C1c2cc(CC)ccc2NC(=O)N1c1ccc(C)cc1`: the max response, negative = inhibition is -5.5%.

As for `Cc1ccc(C)c(N2CCN(C(c3ccccc3)c3nnc(-c4ccccc4)o3)CC2)c1` (stereo not drawn), the max response, negative = inhibition is -12.6%. Consider `O=C(OCN1C(=O)c2ccccc2C1=O)/C(=C\c1ccco1)NC(=O)c1ccccc1`, for which the Potency was 0.398 µM (active).

Consider `CC(=O)Nc1ccc(S(=O)(=O)N2CCN(c3ccccc3)CC2)cc1`, for which the max response, negative = inhibition was 4.93%.

Turning to `COc1ccc([N+](=O)[O-])cc1C1NN=C(c2cccc3ccccc23)S1` (stereo not drawn), the Potency was 7.94 µM (active).

As for `COC(=O)c1ccc(CSc2nnc(NC(C)C)s2)cc1`, the max response, negative = inhibition is 5.53%. The same measure, in the same setting: the value for `Cc1nnc(NCc2ccccc2)c2c1nnn2Cc1ccc(F)cc1` was 10.1%; that for `Cc1ccc(-n2c(/C=C/c3cccc(C(F)(F)F)c3)nc3ccccc3c2=O)cc1` was -0.135%; that for `Cc1csc2nc(COC(=O)c3ccccc3NC(=O)c3ccccc3Cl)cc(=O)n12` was -1.98%. Still for that read-out and setting: the value for `O=C(NCCc1ccccc1)/C(=C\c1ccc([N+](=O)[O-])cc1)NC(=O)c1ccccc1` was -28.6%; that for `NC(=O)c1c(NC(=O)CSc2nnc(-c3ccco3)n2N)sc2c1CCCC2` was -17%. Regarding `COc1cc(C2c3c(oc4ccccc4c3=O)C(=O)N2c2nc(C)c(C)s2)ccc1O` (stereo not drawn), the max response, negative = inhibition was -4.14%. `CCCCN(C)CCC(=O)Nc1ccc(Cl)cc1`: the max response, negative = inhibition was -0.803%. On to `Fc1ccc2nc(Nc3nc4c(s3)CCCC4)sc2c1`, for which the Potency is 31.6 µM (active).

Regarding `Cc1ccc(NC(=S)NC2CCCC2)cc1`, the max response, negative = inhibition was -5.53%. For the compound `Cc1nn(Cc2ccc(F)cc2)c(C)c1NC(=O)c1cc(CC(C)C)on1`, the max response, negative = inhibition is 2.49%. In the case of `O=[N+]([O-])c1ccc(N2CCN(S(=O)(=O)c3ccccc3)CC2)cc1N1CCc2ccccc2C1`, the Potency is 7.94 µM (active). Regarding `CCCCCCC(=O)Nc1nc(C)c(-c2csc(Nc3cccc(OC)c3)n2)s1`, the Potency was 10 µM (active). On to `c1ccc(Nc2nc(-c3ccncc3)cs2)nc1`, for which the max response, negative = inhibition was 2.93%.

`Cc1cccc(Cn2c(=O)n(CCC(=O)NCCc3ccc(Cl)cc3)c(=O)c3sccc32)c1`: the max response, negative = inhibition is 0.837%. On the same count and under the same terms, the value for `Cc1ccc(-c2csc(NC(=O)Cc3cccs3)n2)cc1C` was -12.6%. The same measure, in the same setting: then `Cc1nn(C(C)C(=O)Nc2ccc(C(C)C)cc2)c(=O)c2c1sc1ccccc12` (stereo not drawn), with -0.208%. `CC(Oc1ccc(-c2ccccc2)c(F)c1)c1ccn(S(=O)(=O)c2cccc3ccccc23)n1` (stereo not drawn): the Potency is 12.6 µM (active).

Turning to `N#Cc1cc([N+](=O)[O-])ccc1Oc1cccc(/C=N/NC(=O)c2ccc(Cl)cc2)c1`, the Potency is 20 µM (active).

On to `O=C1CN(C(=O)Nc2ccccc2C(F)(F)F)C(c2ccccc2)c2c(sc3c2CCCC3)N1` (stereo not drawn), for which the max response, negative = inhibition is -8.71%. For the compound `COc1ccccc1N1CCN(C(=O)c2cc(-c3ccc(Br)cc3)on2)CC1`, the max response, negative = inhibition was 16.1%. `CC(C)C[C@H](NC(=O)[C@@H]1O[C@H]1C(=O)O)C(=O)NCCCCN=C(N)N`: the Potency was 0.0316 µM (active). Take `O=C1Nc2ccccc2C12Nc1ccccc1S2` (stereo not drawn): the Potency is 25.1 µM (active). On to `Clc1cccc(N=C2NN=C(c3ccc4c(c3)OCCO4)CS2)c1`, for which the Potency was 10 µM (active).

As for `O=S(=O)(c1ccccc1)c1nc(-c2ccc(Cl)cc2Cl)oc1N1CCCCC1`, the max response, negative = inhibition is -16.2%. The same measure, in the same setting: then `COc1ccc(-c2onc(C)c2C)cc1S(=O)(=O)NCC1CCN(Cc2cccc(F)c2)CC1`, with 0.417%; and `Cc1ccc(CN2COc3cc(C)c4c(oc(=O)c5ccccc54)c3C2)cc1`, with -21.8%; and `CCN(CC)S(=O)(=O)c1ccc2c(c1)nc(CN(C)C(=O)Nc1ccc(Cl)cc1)n2C`, with 2.49%. With `COc1cc(NS(=O)(=O)c2ccc3c(c2)OCC(C(=O)N2CCCC2)O3)cc(OC)c1` (stereo not drawn), the max response, negative = inhibition is 1.72%. On the same count and under the same terms, then `COc1ccccc1N1CCN(c2ncnc3onc(-c4cccc(Cl)c4)c23)CC1`, with 9.06%; and `CCOc1cccc2sc(N3CCN(C(=O)C4CC4)CC3)nc12`, with 4.68%; and `Cc1ccc(Nc2nnc(SCc3ccccc3)s2)cc1`, with -12.9%. Turning to `O=C1N(Cc2ccc3c(c2)OCO3)c2ccccc2C1(O)c1c[nH]c2ccccc12` (stereo not drawn), the Potency was 15.8 µM (active). As for `Cc1ccc(NC(=O)CSc2nc3c([nH]c4ccccc43)c(=O)n2-c2ccccc2)cc1Cl`, the max response, negative = inhibition was 2.09%.

`CC(NC(=S)Nc1ccc(S(N)(=O)=O)cc1)c1ccc2c(c1)OCO2` (stereo not drawn): the max response, negative = inhibition is -22.3%. On the same count and under the same terms, the value for `COc1ccc(-n2ccnc(NCCc3ccc(Cl)cc3)c2=O)cc1OC` was 16.8%. The same measure, in the same setting: then `CCN(c1ncnc2c1cnn2-c1ccc(C)cc1)C1CCCCC1`, with 2.47%; and `Cc1cccc(C(=O)N2CCc3cc(CNC(=O)Cc4ccc(F)cc4)ccc32)c1`, with -5.89%. Consider `Cn1c(=O)n(C)c2cc(NS(=O)(=O)c3ccc(F)cc3)ccc21`, for which the max response, negative = inhibition was -10.1%. In the case of `CCOc1ccccc1Nc1nnc(SCc2ccc(C(=O)OC)o2)s1`, the max response, negative = inhibition was 2.33%.

With `CC(C)(C)OC(=O)N1CCC(c2c(C(=O)NCCc3ccsc3)cnn2-c2ccc(F)cc2F)CC1`, the max response, negative = inhibition is -13.2%. As to `COc1cccc(CNc2nccn(-c3ccc(OC)c(OC)c3)c2=O)c1`, the max response, negative = inhibition is 4.88%. As to `CN1CCN(c2ccc(S(=O)(=O)Nc3ccccc3)cc2[N+](=O)[O-])CC1`, the max response, negative = inhibition is -3.45%. On to `O=C(COc1ccccc1Cl)Nc1ccc2nc(SCC(=O)N3CCCC3)sc2c1`, for which the max response, negative = inhibition is -3.05%. On to `CC(=O)CCC(=O)c1ccc2ccccc2c1`, for which the max response, negative = inhibition is 1.86%. Same read-out and setting: then `CCOC(=O)c1ccc(-c2ccc(/C=C(\C#N)C(=O)Nc3ccc(C)cc3)o2)cc1`, with -9.9%; and `Cc1ccc(CNC(=O)CSc2c(C)cnc3c2c(=O)n(C)c(=O)n3C)cc1`, with -5.95%.

As to `COc1ccc(N2C(=O)CS(=O)(=O)C23C(=O)N(Cc2ccc(C)cc2)c2ccccc23)cc1Cl` (stereo not drawn), the Potency is 2.51 µM (active). Turning to `Cc1cc(C)cc(NC(=O)Cn2c(=O)c3ccccc3n3nncc23)c1`, the max response, negative = inhibition is 4.51%.

With `CCOc1ccccc1NC(=O)Cn1nnc(C(=O)Nc2ccc(C)c(C)c2)c1N`, the max response, negative = inhibition was 0.467%. Still for that read-out and setting: then `CCOc1ccc(NC(=O)C(=O)NCCc2csc3nc(-c4ccccc4F)nn23)cc1`, with -1.02%; and `O=C(Nc1cccc2ncccc12)c1ccc(-c2ccc(Cl)cc2Cl)o1`, with -11.1%. For the compound `c1ccc(CSc2ncnc3c2sc2nc(N4CCOCC4)c4c(c23)CCCC4)cc1`, the Potency is 3.16 µM (active).
